Calls of active or inactive are those of the source.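 Rule for the calls, unless noted: active = RAM network inhibition above 8.4% in each of two replicates, 3 SD over the compound average; inconclusive = above 8.4% inhibition in only one replicate; inactive = 8.4% inhibition or less in each replicate.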
Assay: inhibitors of the yeast RAM network, pilot screen, dse1pr::URA3 reporter, 5-FOA selection (AID 869;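 active = inhibition over a set limit, the all-compound mean plus 3 SD, in both replicate runs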;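 note: 0% = DMSO wells with no growth and 100% = 10 µM 1-NA-PP1 with full growth; RAM network block rescues cells from 5-FOA so hits raise OD615 growth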)
Settings: S. cerevisiae dse1pr::URA3 5-FOA growth, OD615, 2 d; at 10 µM; active compounds read high; strain carries analog-sensitive mutant Cbk1 kinase

| Compound | inhibition |
| --- | --- |
| CNC(=O)c1ccsc1NC(=O)c1ccccc1 | 1.97% (inactive) |
| N#Cc1cc2c(nc1SCC(=O)N1CCCCC1)CCCC2 | 3.67% (inactive) |
| COc1ccccc1S(=O)(=O)Cc1ccc(C(=O)N2CCN(c3ccc(C)cc3)C(C)C2)o1 (stereo not given) | 0.41% (inactive) |
| CCOC(=O)N1CCC(c2cc(=O)n3[nH]c(C)c(-c4ccc(F)cc4)c3n2)CC1 | 0.04% (inactive) |
| CCc1ccccc1NC(=O)c1cnc2n(c1=O)CCS2 | 1.32% (inactive) |
| CC(CCc1ccco1)NC(=O)Cn1ncc2c1-c1ccccc1OC2 (stereo not given) | 1.11% (inactive) |
| COc1cccc(NC(=O)C2CCCN(S(=O)(=O)c3cccc4cccnc34)C2)c1 (stereo not given) | 1.77% (inactive) |
| CNC(=O)c1ccccc1NC(=O)c1c(O)c2c([nH]c1=O)CCCC2 | 1.7% (inactive) |
| CN(C)CCCN1C(=O)CSC1c1ccccc1 (stereo not given) | 1.47% (inactive) |
| CSc1cccc(NC(=O)C2CCN(S(=O)(=O)c3ccc(F)cc3)CC2)c1 | 1.71% (inactive) |
| O=C(CSc1nnc(Cn2c(=O)sc3ccccc32)n1-c1ccccc1)Nc1nccs1 | 2.44% (inactive) |

Assay: RAM signaling pathway blockade in yeast – S. cerevisiae, Pdr1DBD-CYC8 efflux-inhibited sensitized strain, primary screen (AID 1298);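 note: 0% = DMSO untreated cells without growth and 100% = 10 µM 1-NA-PP1 full growth; higher means more yeast growth rescued from 5-FOA killing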
Settings: S. cerevisiae cbk1-as DSE1-URA3 strain, 5-FOA growth OD615, 2 d; at 50 µM; active compounds read high

| Compound | RAM network inhibition |
| --- | --- |
| CC(CCc1ccccc1)NC(=O)C1CCCN(c2nnc(-n3cccc3)s2)C1 (stereo not given) | 2.83% (inactive) |
| O=C(c1cc(C2CC2)on1)N1CCN(C(c2ccccc2)c2ccccc2)CC1 | 7.26% (inactive) |
| O=C(C1COc2ccccc2O1)N1CCCC1 (stereo not given) | -0.78% (inactive) |
| CCCCOC(=O)Nc1nc2ccc(OC)cc2s1 | 7.75% (inactive) |
| CCn1cc(C(=O)NCC2CCCO2)c(=O)c2cc(S(=O)(=O)N(C)C3CCCCC3)ccc21 (stereo not given) | -0.83% (inactive) |
| CCCNC(=O)CS(=O)(=O)Cc1nc(-c2cccc(OC)c2)oc1C | -0.47% (inactive) |
| CC(=O)C1=C(N2CCCCC2)CCC1=O | 0.55% (inactive) |
| CCOC(=O)C1CCN(Cc2ccc(F)c(Br)c2)CC1 | -0.36% (inactive) |
| Cc1ccc(N(C(=O)c2ccncc2)C2C=CS(=O)(=O)C2)cc1 (stereo not given) | 5.22% (inactive) |
| COc1ccc(CCNC(=O)C2(C)CCC(=O)N2Cc2ccc3c(c2)OCO3)cc1OC (stereo not given) | 1.36% (inactive) |
| COc1ccc(C2c3c(oc4ccccc4c3=O)C(=O)N2c2ccc(C)cn2)cc1OC (stereo not given) | 11.6% (inactive) |
| CCn1cc(C(=O)NCCCOC)c(=O)c2cc(S(=O)(=O)N(C)C)ccc21 | 0.52% (inactive) |
| Cc1cc(C)nc(/N=C2\NC(=O)CC(C(=O)O)N2c2ccc(Cl)cc2)n1 (stereo not given) | 3.63% (inactive) |
| O=C(O)c1ccccc1S(=O)(=O)NCC(O)COc1ccc(Br)cc1 (stereo not given) | 7.5% (inactive) |
| COC(=O)Cn1c(=NC(=O)CSCC(=O)Nc2cc(C)on2)sc2ccccc21 | 7.51% (inactive) |
| COc1ccc(S(=O)(=O)N(CC(=O)N2CCN(c3ccccc3OC)CC2)c2ccccc2)cc1 | 2.02% (inactive) |
| CCOc1ccccc1NC(=O)CC1Nc2cc(C)c(C)cc2NC1=O (stereo not given) | 5.85% (inactive) |
| COc1ccc(N2Cc3ccccc3C2)cc1Cl | 7.11% (inactive) |
| CCOC(=O)C(CC)n1nc(C)n2c(cc3sccc32)c1=O (stereo not given) | 2.14% (inactive) |
| CCOC(=O)C(CC)(CCC(=O)O)c1csc(N)n1 (stereo not given) | -1.93% (inactive) |

| Compound | RAM network inhibition |
| --- | --- |
| CCOc1ccc(NC(=O)CN2C(=O)C3CCCN3C2=O)cc1 (stereo not given) | 2.93% (inactive) |
| CCOC(=O)N1CCN(C(=O)COc2ccc(S(=O)(=O)NC(C)C)cc2)CC1 | 7.54% (inactive) |
| O=C(NC1CCCc2ccccc21)c1ccc(CNc2c(N3CCOCC3)c(=O)c2=O)cc1 (stereo not given) | 6.53% (inactive) |
| CNC(=O)c1ccsc1NC(=O)c1ccccc1 | -1.39% (inactive) |
| N#Cc1cc2c(nc1SCC(=O)N1CCCCC1)CCCC2 | 2.13% (inactive) |
| COc1ccc(N2CCN(c3oc(COc4ccccc4Cl)nc3C#N)CC2)cc1 | 4.12% (inactive) |
| COc1ccccc1S(=O)(=O)Cc1ccc(C(=O)N2CCN(c3ccc(C)cc3)C(C)C2)o1 (stereo not given) | 5.28% (inactive) |
| CCOC(=O)N1CCC(c2cc(=O)n3[nH]c(C)c(-c4ccc(F)cc4)c3n2)CC1 | 0.41% (inactive) |
| O=C1CCCC2=C1C(c1cccc(Br)c1)n1nc(-c3ccco3)nc1N2 (stereo not given) | 0.99% (inactive) |
| CCc1ccccc1NC(=O)c1cnc2n(c1=O)CCS2 | 5.66% (inactive) |
| CC(CCc1ccco1)NC(=O)Cn1ncc2c1-c1ccccc1OC2 (stereo not given) | 7.86% (inactive) |
| COc1cccc(NC(=O)C2CCCN(S(=O)(=O)c3cccc4cccnc34)C2)c1 (stereo not given) | 3.85% (inactive) |
| COc1ccc(C(=O)Nc2nncs2)c(OC)c1 | 5.61% (inactive) |
| CNC(=O)c1ccccc1NC(=O)c1c(O)c2c([nH]c1=O)CCCC2 | 3.36% (inactive) |
| Cc1occc1C(=O)N1CCN(Cc2ccccc2)CC1 | 2.68% (inactive) |
| CN(C)CCCN1C(=O)CSC1c1ccccc1 (stereo not given) | 0.73% (inactive) |
| CCc1ccc(N(CC(=O)NC2CCCC2)S(=O)(=O)c2c(C)noc2C)cc1 | 2.82% (inactive) |
| CSc1cccc(NC(=O)C2CCN(S(=O)(=O)c3ccc(F)cc3)CC2)c1 | 7.8% (inactive) |
| O=C(CSc1nnc(Cn2c(=O)sc3ccccc32)n1-c1ccccc1)Nc1nccs1 | 2.05% (inactive) |

Source: PubChem BioAssay
